# VP16 counter = VP16 counterscreen qHTS for inhibitors of ROR gamma transcriptional activity; Potency, µM (doses to about 53.6 µM), without a hit: at the highest dose activity, negative = inhibition, hits mostly inhibitors; Drosophila S2 Gal4-VP16 UAS-luciferase, luminescence, 20 h; AID 2546, 2010; 310,000 compounds, 3.5% hits;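 further: Gal4-VP16 expression switched on by copper sulfate through the metallothionein promoter; potency means the concentration at half of the fitted maximal effect; nearly all actives have a fitted effect of over 50% in size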
# LDHA inh = qHTS assay for inhibitors of human lactate dehydrogenase; 480,000 compounds, 0.15% hits; activity change, % (values are at about 110 or 230 µM); AID 1347041, 2019; L-lactate dehydrogenase A chain (Homo sapiens), P00338; purified LDHA, NADH/diaphorase-resazurin fluorescence; active compounds read low; in the data active means activity change below about -30%; inconclusive means mostly about -25% to -30%;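 further: plate controls were DMSO wells for no effect and wells without enzyme for full effect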
#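 Human LDH5 at 2 nM final in Tris HCl pH 7.4 with 0.06 mM NADH and 0.2 mM pyruvate, reacted 5 minutes at room temperature. Remaining NADH coupled via diaphorase/resazurin; resorufin fluorescence read at 0 and 20 minutes, normalized to enzyme-free and DMSO wells.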
# TDP1 cell noCPT = qHTS for Inhibitors of human tyrosyl-DNA phosphodiesterase 1 (TDP1): qHTS in cells in absence of CPT. AID 686978, 2013. Potency, µM (doses to about 46.2 µM), inactives show at the top dose activity change, negative = growth inhibition, usual class: inhibitors. 420,000 compounds, 15% hits. DT40 Tdp1-/- hTDP1 cells, no CPT, ATP luminescence, 48 h; further: potency means the concentration at half of the fitted maximal effect; nearly all actives have a fitted effect of over 55% in size
#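 Stably hTDP1-transfected Tdp1-null chicken DT40 cells were treated with library compounds minus camptothecin and grown for at least 48 hr at 37 °C, after which cellular ATP was quantified by luminescence.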
# RORgamma inh = qHTS for inhibitors of ROR gamma transcriptional activity | Drosophila S2 Gal4-RORgamma UAS-luciferase reporter, 20 h | Nuclear receptor ROR-gamma (Mus musculus), P51450 | 310,000 compounds, 5.4% hits | Potency, µM (top dose mostly 53.6 µM), without a hit: at the top dose activity change, negative = inhibition, usual class: inhibitors | AID 2551, 2010; further: potency means the concentration at half of the fitted maximal effect; nearly all actives have a fitted effect of over 60% in size
# Target sequence (P51450 whole entry, looked up, the tested form may be a part): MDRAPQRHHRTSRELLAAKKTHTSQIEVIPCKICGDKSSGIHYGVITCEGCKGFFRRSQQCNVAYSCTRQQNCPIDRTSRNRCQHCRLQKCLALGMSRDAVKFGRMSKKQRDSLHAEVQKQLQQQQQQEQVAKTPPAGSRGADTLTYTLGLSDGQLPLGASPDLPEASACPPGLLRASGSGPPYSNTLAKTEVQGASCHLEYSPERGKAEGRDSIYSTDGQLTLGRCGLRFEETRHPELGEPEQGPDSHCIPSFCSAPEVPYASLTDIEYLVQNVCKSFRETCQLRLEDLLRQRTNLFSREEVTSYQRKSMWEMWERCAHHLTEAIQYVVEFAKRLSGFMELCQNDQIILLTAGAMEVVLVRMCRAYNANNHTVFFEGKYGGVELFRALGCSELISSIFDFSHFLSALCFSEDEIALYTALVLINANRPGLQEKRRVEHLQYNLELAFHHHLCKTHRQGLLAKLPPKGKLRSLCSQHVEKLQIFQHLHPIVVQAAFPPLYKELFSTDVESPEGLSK
#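 In this cell-based reporter format, copper sulfate (700 uM final) drives Gal4–ROR gamma fusion expression from a metallothionein promoter in Drosophila Schneider cells; compounds preincubated 1 hr, reporter read after 20 hr at ambient temperature.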
# IL1B secr inh = qHTS for Inhibitors of Inflammasome Signaling: IL-1-beta AlphaLISA Primary Screen; THP-1 LPS/ATP IL-1B secretion, AlphaLISA, 16 h; active compounds read low; activity change, % at 57.5 µM; 360,000 compounds, 4.7% hits; AID 743279, 2014; in the data active means activity change below about -50%; inconclusive means mostly about -30% to -49%
#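 Secreted IL-1B measured by AlphaLISA bead assay after 16 h compound exposure of THP-1 cells; compounds (final up to 57.5 uM) added 1 h before LPS (250 ng/mL) and ATP (1.25 mM) stimulation; lower signal means less secretion.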
# TDP1 cell CPT = qHTS for Inhibitors of human tyrosyl-DNA phosphodiesterase 1 (TDP1): qHTS in cells in presence of CPT; chicken DT40 Tdp1-/-;hTDP1 cells + 20 nM CPT, ATP luminescence, 48 h; Potency, µM (doses to about 46.2 µM), for the others: at the top dose activity change, negative = growth inhibition, actives largely listed as inhibitors; 420,000 compounds, 12% hits; further: potency means the concentration at half of the fitted maximal effect; nearly all actives have a fitted effect of over 55% in size
#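 Chicken DT40 Tdp1-/- cells complemented with human TDP1, 400 cells/well, exposed to compounds plus 20 nM camptothecin for at least 48 h at 37 C; viability read as ATP content by CellTiter-Glo luminescence.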
# * hit, by the source's call; ? = inconclusive; nt = no result shown; ! = not confirmed by another sample; [ ] = remark or other dose. Rows were chosen to be rich in hits. Some 18% of all compounds tested hit in one or more screens of this group. Unless noted, the call rests on the fitted dose curve; in most records, active means well fitted curve in the direction sought with a large enough effect; inconclusive means small, poorly fitted or top-dose-only effect, or another doubt; inactive means no such curve, though single readings can be large; an effect the other way counts as inactive or inconclusive. Unless noted, on the % scale 0 is the no-effect control and ±100 the full control effect.
SMILES,VP16 counter,LDHA inh,TDP1 cell noCPT,RORgamma inh,IL1B secr inh,TDP1 cell CPT
CN(Cc1c[nH]c2ccccc12)C1CCCCC1,15%,-3,1.2µM*,?,-10,0.41µM*
CC/C=C\C/C=C\C/C=C\C/C=C\C/C=C\CCCC(=O)NCCc1ccc(O)c(O)c1,-11%,nt,nt,8%,nt,nt
COC(=O)C1=C(c2ccccc2)C[C@@H]2CC[C@H]1N2C(=O)NCCO,nt,-1,0%,nt,9,13%
COC(=O)C1=C(c2ccc(OCc3ccccc3)cc2)C[C@@H]2CC[C@H]1N2C,nt,-7,23µM*,nt,-14,16µM*
CCC1c2cccn2-c2ccccc2CN1C(=O)Nc1ccc(F)cc1 (stereo unspecified),nt,-5,nt,nt,nt,nt
CC1N(C)c2cc(NC(=O)c3ccco3)c(P(=O)(Nc3ccc([N+](=O)[O-])cc3)N3CCOCC3)cc2C1(C)C (stereo unspecified),-4%,-3,5.2µM*,?,-55*,4.6µM*
COP(=S)(OC)Oc1ccc([N+](=O)[O-])c(C)c1,-12%,nt,nt,2%,nt,nt
COc1cc2c(cc1OC)[C@@H]1C(=O)c3ccc4oc(C(C)C)cc4c3OC1CO2 (stereo partly specified),0.32µM*,nt,0.29µM*,5µM*,nt,0.65µM*
CC1=CC2OC3CC4OC(=O)C=CC=CC(=O)OCCC(C)C(O)C(=O)OCC2(CC1O)C4(C)C31CO1 (stereo unspecified),nt,-7,0.16µM*,nt,-98*,0.15µM*
CCN(CC)Cc1c[nH]c2ccccc12,-10%,-7,16µM*,-9%,-25,10µM*
CCC(=O)O[C@H]1[C@@H](N2CCCCC2)C[C@H]2[C@@H]3CC[C@H]4C[C@H](OC(C)=O)[C@@H](N5CCCCC5)C[C@]4(C)[C@H]3CC[C@@]21C,nt,nt,6.7µM*,nt,nt,7.5µM*
Cc1ccccc1CN1C(=O)C(C)N=C(c2ccccc2)c2ccccc21 (stereo unspecified),nt,1,18µM*,nt,nt,?
O=C1C2CCCCC1CN(Cc1ccccc1)C2,nt,1,nt,nt,nt,nt
C#CCOc1cccc(C2SCC(=O)Nc3c2c(C)nn3-c2ncnc3nc[nH]c23)c1 (stereo unspecified),nt,7,nt,nt,nt,nt
C=C1[C@@H](C)[C@H]2[C@H](Cc3ccccc3)NC(=O)[C@]23[C@H](OC(C)=O)/C=C/[C@](C)(O)C(=O)[C@@H](C)C/C=C/[C@H]3[C@@H]1O,5%,nt,0.14µM*,?,nt,0.18µM*
CCC(C)C1N=C(c2ccccc2)c2cc(Cl)ccc2N(CC(=O)NCc2ccco2)C1=O (stereo unspecified),-22%,0,-22%,13%,-10,-29%
COc1ccc2c(c1)[nH]c1c(C)nccc12,?,0,20µM*,8.9µM*!,-72*,13µM*
C[C@H]1O[C@H](O[C@H]2[C@H](O)[C@@H](O)[C@@H](O)[C@H](O)[C@@H]2O)[C@@H](N)C[C@@H]1NC(=N)C(=O)O,-24%,nt,-17%,-16%,nt,-8%
COc1cc2c(cc1OC)C1C(=O)c3ccc4c(c3OC1CO2)CC(C(C)C)O4 (stereo unspecified),nt,16,0.033µM*,nt,-68*,0.18µM*
O=C(NCNC(=O)N[C@H]1C(=O)NC(=O)N1CO)N[C@H]1C(=O)NC(=O)N1CO,9%[17 µM],nt,nt,-26%[16.9 µM],nt,nt
CC(NCCc1ccccc1)c1ccccc1 (stereo unspecified),nt,-3,nt,nt,nt,nt
COc1cc(CN2CCCC(C(=O)c3sccc3C)C2)cc(OC)c1O (stereo unspecified),20%,16,?,-7%,-11,?
CN1C(=O)N(C)C(=O)C2(Cc3c(nc4ccccn4c3=O)N3CCC(Cc4ccccc4)CC32)C1=O (stereo unspecified),6%,nt,nt,1%,nt,nt
O=C1CN=C(c2ccccc2Cl)c2cc(Br)ccc2N1,nt,-1,?,nt,33,15%
FC(F)(F)c1ccccc1CNCCc1c[nH]c2ccccc12,6%,-6,15µM*,-2%,-4,?
SMILES,VP16 counter,LDHA inh,TDP1 cell noCPT,RORgamma inh,IL1B secr inh,TDP1 cell CPT
O=C1N=C2SCCN2C(=O)C1Cc1ccc(Cl)cc1 (stereo unspecified),4%,nt,-18%,8%,nt,?
CCCCc1nc2ccccc2c(=O)n1-c1ccccc1O,-1%,-3,?,28%,2,?
CC(CNC1CC1)c1ccccc1 (stereo unspecified),nt,1,nt,nt,nt,nt
Cc1cc(C(=O)C(Cl)(Cl)Cl)c(C)n1C,nt,2,nt,nt,nt,nt
S=C1NC2(CCCCC2)NC12CCCCC2,?,-5,-10%,8.9µM*,17,-11%
COc1ccc(NC(=O)CCc2nc(C3=CCN(Cc4cccc(Cl)c4)CC3)no2)cc1OC,nt,7,12µM*,nt,nt,16µM*
C#C[C@]1(O)CCC2C3C(CC[C@@]21C)[C@@]1(C)CC[C@@H](O)CC1=C[C@H]3O (stereo partly specified),nt,-4,23µM*,nt,22,?
NC(Cc1ccc(Oc2cc(I)c(O)c(I)c2)c(I)c1)C(=O)O (stereo unspecified),-16%,nt,nt,9%,nt,nt
COC(=O)C1=C(c2ccc(F)cc2OCc2ccccc2)C[C@@H]2CC[C@H]1N2C(=O)NCCN1CCOCC1,nt,-5,?,nt,8,-16%
O=CC=O,-5%,nt,-19%,4%,nt,11%
CN[C@@H]1C[C@H](c2ccc(Cl)c(Cl)c2)c2ccccc21,?,nt,9.4µM*,?,nt,8.4µM*

# High-throughput results as filed in PubChem.
